Reference: PubChem BioAssay AID651718 (The Scripps Research Institute Molecular Screening Center, 2012)
Out of some 360,000 compounds screened, about 2,700 (0.75%) were called active. The sample holds actives, similar compounds and a random draw of the others, so the mix is not that of the screen. Values without a mark were called inactive. No stated cut-off is given here; in the data, active means inhibition above about 4.5%; inactive means the rest.

Each compound was assayed on Methionine sulfoxide reductase A (Bos taurus) (assay: bovine MsrA enzyme inhibitors, primary screen, biochemical, absorbance, HTS (AID 651718;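 further: 0% = vehicle wells with enzyme and 100% = reference inhibitor wells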)). Conditions: purified bovine MsrA, absorbance read-out; at 15.5 µM; active compounds read high.
In the case of `CC1CCCCN1S(=O)(=O)c1ccc(S(=O)(=O)N(CC(=O)Nc2ccccc2)Cc2cccs2)cc1` (stereo not drawn), the inhibition is reported as -0.63%. For `CCN(CC)CC1(O)CCN(C(=O)c2ccc(Cl)c(Cl)c2)CC1`, the inhibition was -0.14%. `CN(c1ccccc1)S(=O)(=O)c1ccc2[nH]c(=O)[nH]c2c1` was tested, and the inhibition was 14.1% (active). With `CC1CCCCN1S(=O)(=O)c1ccc(C(=O)Nc2nnc(-c3cccs3)o2)cc1` (stereo not drawn) the inhibition was 4.79% (active). `N#Cc1ccc(OCCCN2CCC(C(O)(c3ccccc3)c3ccccc3)CC2)c(F)c1` gave an inhibition of 2.13%. In the case of `Cc1n[nH]c(=O)nc1N/N=C/c1cccs1`, the inhibition is reported as 5.54% (active). For `Cc1cccc(-n2c(O)c(C=Nc3ccccc3N)c(=O)[nH]c2=O)c1`, the inhibition was 5.11% (active). For `COc1cccc(-c2ccc(SCC(=O)N3CCN(c4ccccc4)CC3)nn2)c1`, the inhibition was -0.38%. `CS(=O)(=O)c1ccc2nc(NC(=O)c3ccc(Cl)nc3)sc2c1` was tested, and the inhibition was 4.77% (active). `CC1CCN(C(=O)c2ncn3c2C(=O)N[C@@H](C)C3)CC1` was tested, and the inhibition was 0.14%. `COc1ccc(Cl)cc1NC(=O)CN(C)C(=O)c1cn(-c2ccccc2)nc1-c1cccs1` showed an inhibition of 0.13%. Work on `CC(C)CNc1cccc2c1S(=O)(=O)N[C@H](C)CO2` yielded an inhibition of 0.24%. Work on `O=S1(=O)c2c(cccc2N2CCCCC2)O[C@H](COCc2ccccc2)CN1C1CC1` yielded an inhibition of -0.51%. Work on `Cc1cccc(C(=O)NC2CCN(CC(=O)Nc3cccc(Cl)c3)CC2)c1` yielded an inhibition of -0.97%. For `Cc1cc2c(=O)n(CC(=O)NCC(=O)Nc3ccc(C(C)C)cc3)cnc2s1`, the inhibition was -2.15%. Work on `COCc1[nH]nc2c1C(c1ccccc1)N(c1ccccc1)C2=O` (stereo not drawn) yielded an inhibition of 2.45%. In the case of `CNS(=O)(=O)c1ccc(NC(=O)C2CC(=O)N(c3ccc(Cl)cc3)C2)cc1` (stereo not drawn), the inhibition is reported as 1.4%. `Cc1cc2nc3c(=O)[nH]c(=O)nc-3n(C[C@H](O)[C@H](O)[C@H](O)CO)c2cc1C` gave an inhibition of 2.57%. Compound `O=C(CNC(=O)c1cccs1)N/N=C/c1cccc(Br)c1` has an inhibition of 0.52%. `O=C1N=C(N2CCOCC2)S/C1=C\C=C/c1ccccc1` gave an inhibition of 3.23%. With `C/C(=N\OCC(=O)Nc1ccc(Br)cc1)c1cccs1` the inhibition was 0%. With `CCOC(=O)C/C(C)=N\Nc1ccc([N+](=O)[O-])cc1[N+](=O)[O-]` the inhibition was 12.8% (active). For `CC(=O)Nc1cccc(OCC(=O)/C=C2\N(C)c3ccccc3C2(C)C)c1`, the inhibition was 3.18%. Work on `COc1ccc2[nH]c(=O)c(CNc3ccc(C)c(C)c3)cc2c1` yielded an inhibition of 1%. `CCOc1ccc2ccccc2c1/C=N/NC(=O)c1c(C)cc(C)[nH]c1=O` gave an inhibition of 2.01%. `COCCN(C(=O)C(C)C)c1nnc(-c2ccc(C(C)(C)C)cc2)s1` showed an inhibition of -0.05%. Work on `O=[N+]([O-])c1ccc(N=NNc2ccc([N+](=O)[O-])cc2)cc1` yielded an inhibition of 0.99%. `CSc1ccc(/C=C2\NC(=O)NC2=O)cc1` was tested, and the inhibition was 7.41% (active). For `O=C(Nc1cccc(F)c1)[C@@H]1CCCN1`, the inhibition was 0.99%. Work on `Cc1ccccc1C(=O)N[C@H](C(=O)N1CCC[C@H]1C(=O)NCc1ccccc1)C(C)C` yielded an inhibition of 0.08%. `O=C1/C(=C\Nc2ccccc2)CCN1c1ncccn1` was tested, and the inhibition was 5.03% (active). With `COc1ccc(S(=O)(=O)c2c[nH]c(=S)[nH]c2=O)cc1Cl` the inhibition was 5.55% (active). In the case of `O=C(N/N=C/c1ccco1)c1ccc(C(=O)N/N=C/c2ccco2)o1`, the inhibition is reported as 10% (active). `COc1ccccc1Cc1c(-c2ccc(F)cc2)nc2ccc(C)cn12` gave an inhibition of -0.14%. For `Cc1nc2ccccn2c(=O)c1NC(=O)c1ccc(Br)o1`, the inhibition was 2.43%. In the case of `O=C(CCNC(=O)c1ccccc1)NN=Cc1ccc(Br)o1`, the inhibition is reported as 0.9%. `Cc1c(C(=O)OC(C)C)sc(NC(=O)c2cccnc2)c1C#N` showed an inhibition of 0.08%. Compound `O=S1(=O)c2ccc(Br)cc2-n2nncc2CN1Cc1cccc(Cl)c1` has an inhibition of 0.62%. Work on `Cc1[nH]c2ccccc2c1/C=N/NC(=O)CNC(=O)c1ccc2c(c1)OCO2` yielded an inhibition of 2.56%. `Cc1ccc(S(=O)(=O)Nc2nc(C)cc(-n3nc(C)cc3C)n2)cc1` showed an inhibition of -0.42%. Work on `C[C@@H](CN1C2=NC[C@@H](Cc3ccccc3)N2C[C@H]1Cc1ccc(O)cc1)NC(=O)CCC1CCCCC1` yielded an inhibition of -0.6%. For `C=CCN1C(=O)N(Cc2ccccc2)c2ccccc2S1(=O)=O`, the inhibition was 3.26%. For `CC(=O)Nc1ccc(S(=O)(=O)N(C)c2ccc(OCC(=O)OCC(=O)N3CCCCC3)cc2)cc1`, the inhibition was -0.39%. With `CC(C)C[C@H]1CN([C@@H](Cc2ccccc2)CN2CCC[C@@H]2CN2C(=O)C(=O)NC[C@@H]2Cc2ccc(O)cc2)C(=O)C(=O)N1CCc1ccccc1` the inhibition was -0.32%. For `CN1C(=O)C(CC(=O)Nc2ccccc2)S/C1=N/c1nccs1` (stereo not drawn), the inhibition was 1.53%. With `N/C(=N\OS(=O)(=O)c1cccc([N+](=O)[O-])c1)c1ccncc1` the inhibition was -0.51%. In the case of `C=CCOc1ccc(C2/C(=C(\O)c3c(C)[nH]c(C(=O)OC)c3C)C(=O)C(=O)N2CCN(C)C)cc1` (stereo not drawn), the inhibition is reported as 1.79%. With `COC(=O)Nc1nc2ccc(C(=O)C3CC3)cc2[nH]1` the inhibition was 1.54%. With `COC(=O)[C@]1(Cc2ccccc2)NC=C(C(=O)c2ccccc2)[C@@H]1c1cccc(OC)c1` the inhibition was 1.03%. Compound `CC(=O)c1ccc(S(=O)(=O)N2CCN(c3nc4c(C)c(C)ccc4cc3C#N)CC2)cc1` has an inhibition of 0.77%. For `COc1ccc(/C=N/n2nnnc2N)cc1OC`, the inhibition was 4.82% (active). Work on `CCOC(=O)C1=C(C(=O)OCC)C2N(Cc3ccc(C#N)cc3)c3ccccc3[C@@]23C[C@@H](C(=O)OC)N(S(=O)(=O)c2ccc(F)cc2)C3=N1` (stereo partly drawn) yielded an inhibition of 1.03%. In the case of `COc1ccc(/C=C(\NC(=O)c2ccccc2)C(=O)NCCN2CCOCC2)cc1OC`, the inhibition is reported as 2.05%.
